# Screens from PubChem.
# Shiga toxin inh: inhibitors of Shiga toxin in Vero cells; Vero cells, Shiga toxin protein synthesis inhibition reporter; inhibition, % at 38.7 µM; actives 9.2% (n = 290,000); AID 2315; in the data active means inhibition mostly above about 28%, no sharp cut-off; inactive means mostly below about 43%; further: 0% is about no effect
# Sm TGR block: S. mansoni TGR enzyme inhibition; Q962Y6; purified TGR, DTNB reduction, TNB absorbance 405 nm; Potency, µM (top dose mostly 114 µM), without a hit: top-dose activity change, negative = inhibition, hits mostly inhibitors; actives 3% (n = 360,000); AID 485364; active means well fitted inhibition curve with a large enough effect; inconclusive means small, poorly fitted or top-dose-only effect; inactive means no such curve, though single readings can be large or run the other way; further: potency means the concentration at half of the fitted maximal effect; on the % scale 0 is the no-effect control and ±100 the full control effect; nearly all actives have a fitted effect of over 60% in size
#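 First, TGR (20 nM dispensed) and NADPH were mixed with compound. Second, a 15 min room-temperature incubation followed. Third, further NADPH and then DTNB were added to start the reaction. Finally, TNB absorbance was monitored kinetically.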
# FMDV antiviral: foot and mouth disease virus antiviral activity | actives 1.2% (n = 410,000) | FMDV antiviral cell-based qHTS | Potency, µM (highest dose often 57.9 µM), without a hit: top-dose activity change, negative = inhibition, actives largely listed as inhibitors; calls by dose curve; tested in HEK293T cells; further: read-out not given here; potency means the concentration at half of the fitted maximal effect; on the % scale 0 is the no-effect control and ±100 the full control effect; nearly all actives have a fitted effect of over 45% in size
# Cycloheximide cs: affects cycloheximide protein synthesis inhibition readout, counter-screen; cell reporter, cycloheximide protein synthesis inhibition counterscreen; max response, %; actives 12% (n = 300,000); AID 2314; in the data active means max response mostly above about 13%, no sharp cut-off; inactive means mostly below about 14%; further: read at 38.3 µM for the half of the compounds with a filed dose; 0% is about no effect
# * marks the source's active call; other numbers are inactive results; ? = inconclusive; · = no result given; + = active, no number. An excerpt weighted towards active compounds, which were near 12% of everything screened.
SMILES,Shiga toxin inh,Sm TGR block,FMDV antiviral,Cycloheximide cs
Cc1cccc(C(=O)Nc2ccc3c(c2)ncn3C)c1,69*,-14%,32%,51*
Cn1c(-c2ccc(F)cc2)cnc1NCc1ccc(F)cc1,28,-10%,3%,6
O=C(N/N=C/c1cccc(C(F)(F)F)c1)c1ccccc1O,121*,13%,-25%,30*
O=C(Nc1ccc2c(c1)OCO2)c1n[nH]c(=O)c2ccccc12,57*,1%,23%,18*
O=C(NCc1ccccc1)C1Cc2ccccc2CN1C(=O)c1ccco1 (stereo not given),6,35µM*,10%,-3
COc1cc(C(=O)NC2CC(=O)N(c3cccc(F)c3)C2)cc(OC)c1OC (stereo not given),·,12%,-16%,·
COc1c(Cl)cc(C(=O)N(Cc2ccc(C)o2)C2CCS(=O)(=O)C2)cc1Cl (stereo not given),·,-13%,-14%,·
O=C(Cc1ccc(-c2ccccc2)cc1)NNC(=S)NCc1ccco1,56*,5%,-14%,32
O=[N+]([O-])c1ccc(/C=N/Nc2ccc3ccccc3c2)o1,126*,-13%,-17%,58*
Cc1cccc(OCC(=O)Nc2cc(C)c(C)cc2O)c1,30,0%,·,10
Cc1c(Cl)ccc2sc(N3CCN(C(=O)c4ccco4)CC3)nc12,·,6%,3%,·
CCOC(=O)Cn1nnnc1CN(Cc1cccs1)Cc1cc2cc(C)ccc2[nH]c1=O,-5,-6%,-9%,1
COc1ccc2[nH]cc(C(=O)CN3CC(C)CC(C)C3)c2c1 (stereo not given),7,-30%,6%,-3
CC(=O)Oc1ccc(C(=O)NCCc2ccccc2)cc1,36,1%,-21%,15*
Cc1cc(C)c(NC(=O)Cn2nnc(-c3nc(-c4ccncc4)no3)c2N)c(C)c1,·,1%,-14%,·
O=c1c2cnn(-c3ccc(F)cc3)c2ncn1Cc1ccc(F)cc1,-2,1%,-21%,-2
COc1ccc(Cl)cc1NC(=O)CCN1C(=O)c2ccccc2Sc2ncccc21,·,-5%,-12%,·
CCN(CC)c1ccc(NC(=S)NC(=O)c2ccco2)cc1,61*,11µM*,18%,38*
O=C(NCCc1ccccc1)c1cccc(S(=O)(=O)N2CCCCC2)c1,40*,1%,13%,28*
CC1=NC(Nc2nc(C)c3ccccc3n2)=NC(C)(C)C1,-11,25µM*,-26%,-1
Cc1nc(CC(=O)Nc2nc(-c3ccccc3)cs2)cs1,80*,-17%,-2%,29*
Cc1sc(NC(=O)C2C3CCC(O3)C2C(=O)O)nc1-c1ccc(CC(C)C)cc1 (stereo not given),80*,-10%,16%,42*
CCOc1ccc(C(C)=O)cc1COC(=O)c1ccc2c(c1)NC(=O)CS2,·,11µM*,?,·
COC(=O)c1ccc2c(c1O)C(=O)c1ccccc1C2=O,64*,-13%,-22%,39*
COc1ccccc1/C=N/Nc1cc(C)nc2ccc(C)cc12,·,?,4%,26*
SMILES,Shiga toxin inh,Sm TGR block,FMDV antiviral,Cycloheximide cs
COc1cc(/C=C/C(=O)c2c(O)cc(C)oc2=O)ccc1O,·,·,-6%,·
Cc1nn(-c2ccccc2)c(C)c1C(=O)OCC(=O)c1c(N)n(CC(C)C)c(=O)n(C)c1=O,-9,-12%,32µM*,-2
Cc1nnc(SCC(=O)Nc2ccc3c(c2)OCCO3)s1,29,-22%,16%,2
Cc1ccc(CN2C(=O)c3ccccc3C2C(=O)NC2CCCCCC2)cc1 (stereo not given),·,9%,-8%,·
COC(=O)c1cc(-c2ccc(OC)c(OC)c2)n[nH]1,-3,-13%,2%,1
COc1ccc(-c2csc(N3C(=O)CNC3=S)n2)cc1,140*,-8%,-48%,93*
Cc1cc(C)cc(OCc2nnc(N)s2)c1,22,2%,9%,1
O=C(Nc1cc(Cl)ccc1N1CCOCC1)c1ccc(Br)o1,65*,-18%,-5%,69*
Cn1ccnc1SCC(=O)Nc1ccc2c(c1)OC(F)(F)O2,22,6%,·,15*
N#Cc1ccccc1Cn1c(=O)n(-c2cccc(C(F)(F)F)c2)c(=O)c2sccc21,·,1%,-21%,·
Cc1ccc(NC(=O)C2(S(=O)(=O)c3ccc(C)cc3)CC2)cc1,-3,19%,-5%,11
CCc1cnc2c(c1SCC(=O)Nc1ccc(Cl)cc1)c(=O)n(C)c(=O)n2C,·,5%,-5%,·
O=S(=O)(N/N=C/c1ccc2c(c1)OCO2)c1ccc(Br)cc1,-25,-3%,20%,-1
O=c1[nH]c2ccc(S(=O)(=O)N3CCN(S(=O)(=O)c4c(F)cccc4F)CC3)cc2[nH]c1=O,-2,·,·,-3
Oc1c(C(c2ccccc2Cl)N2CCC(O)CC2)sc2nc(-c3ccco3)nn12 (stereo not given),·,-7%,12%,·
Cc1ccc(N2C(=O)CS(=O)(=O)CC2=O)cc1,15,8.9µM*,7%,-7
Cc1[nH]c2ccccc2c1C(C[N+](=O)[O-])c1cccs1 (stereo not given),-4,-1%,?,1
C/C=C(\C)C(=O)OC1[C@H](OC(C)=O)C2(CO)C(CC1(C)C)C1=CCC3C4(C)CCC(O[C@@H]5O[C@H](C(=O)O)[C@@H](O[C@@H]6O[C@H](CO)[C@@H](O)[C@H](O)[C@H]6O)[C@H](O)[C@H]5O[C@H]5O[C@H](CO)[C@@H](O)[C@H](O)[C@H]5O)[C@](C)(CO)C4CCC3(C)[C@]1(C)C[C@H]2O (stereo not given in full),·,·,28µM*,·
NC1=NC(=O)/C(=C/c2cccc(-c3ccc(S(N)(=O)=O)cc3)c2)S1,-11,10µM*,-12%,-1
COc1cc2c3c(c1)/C(=C1/SC(NC(C)=O)=NC1=O)C(=O)N3C(C)(C)C=C2C,-9,40µM*,-24%,-2
O=C(Nc1ccc(N2CCOCC2)c(Cl)c1)c1ccc([N+](=O)[O-])o1,17,·,0%,19*
COC(=O)[C@@H]1[C@@H](C#N)C2(c3ccccc3-c3ccccc32)N(c2ccc(Cl)cc2)N1C#N,47*,?,25µM*,12*
N=c1c(S(=O)(=O)c2ccccc2)cc2c(=O)n3ccccc3nc2n1C1CCCC1,-4,-13%,6%,-1
CCOc1ccccc1NC(=O)Nc1ccc(CC#N)cc1,28,12%,-4%,17*
COc1ccc(/C=N/Nc2nc(-c3cccc(S(=O)(=O)N4CCCC4)c3)cs2)cc1OC,+,-1%,?,15
N#CCc1ccc(NC(=O)Nc2cccc3ccccc23)cc1,22,-11%,29%,16*
O=C(CSc1nnc(-c2ccccc2Cl)n1Cc1ccco1)Nc1ccc2c(c1)OCCO2,4,-14%,-18%,13*
CSc1ccc(C2N=C(c3ccccc3)NO2)cc1 (stereo not given),114*,?,22%,41*
COc1ccc(CC(=O)Nc2cc(C)on2)cc1,17,5%,22%,10
